Shown is part of a subset that was picked to be rich in hits.
ST2 IL33 inh: IL1RL1 inhibition; Q01638; AlphaLISA ST2-Fc/biotin-IL-33 interaction, 1 h; inhibition, % for hits at 17 µM; 78,000 compounds, 2.3% hits; AID 1259354; in the data active means inhibition above about 30%
Target sequence (Q01638 whole entry, looked up): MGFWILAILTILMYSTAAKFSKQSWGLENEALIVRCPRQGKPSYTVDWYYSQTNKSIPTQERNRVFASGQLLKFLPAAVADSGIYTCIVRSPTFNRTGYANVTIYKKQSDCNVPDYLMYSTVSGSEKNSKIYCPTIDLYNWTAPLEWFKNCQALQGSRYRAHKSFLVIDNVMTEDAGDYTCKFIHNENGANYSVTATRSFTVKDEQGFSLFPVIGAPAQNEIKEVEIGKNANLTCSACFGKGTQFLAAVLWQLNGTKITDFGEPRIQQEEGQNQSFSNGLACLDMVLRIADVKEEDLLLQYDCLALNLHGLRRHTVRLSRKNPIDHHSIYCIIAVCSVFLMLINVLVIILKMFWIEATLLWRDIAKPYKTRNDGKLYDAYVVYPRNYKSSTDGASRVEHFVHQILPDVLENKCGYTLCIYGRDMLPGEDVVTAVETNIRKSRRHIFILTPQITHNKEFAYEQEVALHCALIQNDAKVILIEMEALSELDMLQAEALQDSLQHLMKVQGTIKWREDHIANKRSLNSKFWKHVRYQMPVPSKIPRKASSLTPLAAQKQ
Starred values were filed as active, the others as inactive; i = inactive.

SMILES	ST2 IL33 inh
O=C(NC1CC1)C1CCCN(C2CCN(CC3CCCCC3)CC2)C1 (stereo not drawn)	i
CCOc1ncccc1C(=O)N1CCCN(C(=O)c2ccco2)CC1	i
CC(=O)N1c2ccccc2NC2=C(C(=O)CCC2)C1c1ccco1 (stereo not drawn)	i
CCCOc1ccc2oc(=O)c3c(c2c1)CCCN3C(=O)CN1CCN(c2ncccn2)CC1	i
N#C/C(=C\c1ccc(Br)cc1)c1nc(C2CC2)cs1	49%*
COc1cc(/C=C2/C(=O)N(c3ccc(Br)cc3)N=C2C)cc([N+](=O)[O-])c1O	i
CC1=CC[C@@H]2CN(C(=O)c3cccc4cc[nH]c34)C[C@@H]2C1	i
Cc1cccc(N2CCN(C(=O)c3ccc4nc5ccsc5c(=O)n4c3)CC2)c1C	i
COc1cc(OC)c(C2SCCN2S(=O)(=O)c2cccc(C)c2)cc1OC (stereo not drawn)	i
CCOc1cc(/C=C2\C(=O)Nc3ccc(Br)cc32)cc(Cl)c1O	33%*
COc1ccc(C(=O)Nc2cc(OC)cc(OC)c2)cc1	i
Brc1ccc(-c2cn3ccc4ccccc4c3n2)cc1	i
Cc1ccc(-n2c(C)nc3c(cnn3-c3ccc(F)cc3)c2=O)cc1F	i
Cc1ccc2c(c1)c1c3n2CCN(CCC#N)C3CCC1 (stereo not drawn)	i
Cc1ccn2c(NC(=O)c3cc4ccccc4oc3=O)c(-c3ccccc3)nc2c1	i
O=C(Nc1c(C(=O)O)oc2ccccc12)c1ccccc1	i
Cc1cc(C)c2[nH]c(C)c(CC(=O)N3CCOC(C(F)(F)F)C3)c2c1 (stereo not drawn)	i
CCOc1ccc(N2C(=O)S/C(=C\c3ccc(C)o3)C2=O)cc1	34%*
CC1=C(C(=O)Nc2ccc(C)cc2)C(c2ccc(N(C)C)cc2)n2ncnc2N1 (stereo not drawn)	i
COc1ccc(CN2C(=O)CO[C@H]3CN(C(=O)c4ccno4)C[C@H]32)cc1	i
CCCCOc1ccc(/C=c2\sc3nc(=O)c(C)nn3c2=O)cc1OC	i
O=C(CCn1c(=O)c2sccc2n(Cc2ccccc2F)c1=O)NCc1ccccc1	i
Cc1cccc2c(-c3nc(C(N)=O)cs3)c[nH]c12	i
O=C(c1ccc2nc3ccc(Cl)cc3c(=O)n2c1)N1CCN(Cc2ccccc2)CC1	i
CCOc1ccc(-c2cc3cc(OC)c(OC)cc3c(CC)n2)cc1	i
SMILES	ST2 IL33 inh
CS(=O)(=O)c1ccc(CN2C[C@H](O)C[C@H]2c2nc(-c3ccc(C(F)(F)F)cc3)no2)cc1	i
COc1cccc2cc(C(=O)NC(C)=O)c(=Nc3ccccc3F)oc12	33%*
Cc1ccc(N2NC(=O)/C(=C/c3ccc(Cl)cc3)C2=O)cc1Cl	i
C=CCn1c(=O)[nH]c2cc(C(=O)N3CCc4ccccc4C3)ccc2c1=O	i
COc1ccc(CCN2CC(C(=O)NCc3ccncc3C)CCC2=O)cc1 (stereo not drawn)	i
CC(=O)c1ccc(NC(=O)N[C@H]2CO[C@H]3[C@@H]2OC[C@H]3OC(=O)Nc2cccc(C(C)=O)c2)cc1	85%*
O=C1c2ccccc2C(=O)C1c1nc2ccccc2[nH]1	i
O=c1oc2ccccc2cc1C1=Nn2c(nnc2-c2cccc(F)c2)SC1	i
CCC1CCCCN1S(=O)(=O)c1cc(Br)ccc1Br (stereo not drawn)	i
Cc1ccccc1C(=O)Nc1cccc([N+](=O)[O-])c1	i
O=[N+]([O-])c1cc(CN2CCCCC2)ccc1O	i
O=C(NCC1CCCO1)c1cc(=O)[nH]c2ccc(S(=O)(=O)N3CCCC3)cc12 (stereo not drawn)	i
CC(C)Sc1oc(-c2ccc(F)cc2)nc1S(=O)(=O)c1ccccc1	i
CC1=NN(c2ccc(Cl)c(C(=O)O)c2)C(=O)/C1=C\c1ccc(Br)cc1	i
Cc1ccc(CN2CCCC(CO)C2)cc1 (stereo not drawn)	i
Cc1cc(Nc2ccc(O)cc2)n2c(nc3ccccc32)c1C#N	33%*
CCN1C(=O)N(CCc2ccccc2)C2(CCN(CCc3ccccc3)CC2)C1=O	33%*
CCOC(=O)C1(Cc2cccc(F)c2)CCN(Cc2nccn2CC)CC1	i
COc1ccc(Br)cc1/C=C1\C(=O)N(c2cccc(Cl)c2)N=C1C	i
Cc1ccccc1OCc1nnc(SCC(=O)NCCc2ccccc2)n1C	i
COc1ccc(Nc2ncnc3nc[nH]c23)cc1OC	i
CC(=O)N1N=C(c2ccccc2)CC1c1cn(-c2ccccc2)nc1-c1ccc(C)cc1 (stereo not drawn)	i
Cc1cc(C)c2ccc(NN)nc2c1O	34%*
CCN(CC)c1ncccc1CNC(=O)C1CCCN(C)C1 (stereo not drawn)	i
N#CC1CC(c2ccccc2)=NN1c1ccccc1 (stereo not drawn)	96%*
SMILES	ST2 IL33 inh
CCC(CC)C(=O)Nc1ccc(Nc2nc(C)cc(Nc3ccccc3)n2)cc1	i
c1ccc(N2CCN(Cc3ccsc3)CC2)cc1	i
COc1ccccc1/C=C1/C(=O)N(c2ccccc2)N=C1C	i
Clc1ccc(-c2csc(=Nc3ccccc3)n2CCCN2CCOCC2)cc1	64%*
O=[N+]([O-])c1ccc(S(=O)(=O)N2CCN(c3ccccn3)CC2)cc1	i
CCN(CC)S(=O)(=O)c1ccc2[nH]cc(C(=O)O)c2c1	i
O=c1/c(=C/c2ccccc2F)sc2nc3ccccc3n12	i
